Among the data in PubChem BioAssay AID2546 (National Center for Advancing Translational Sciences (NCATS), 2010) are Potency and activity, negative = inhibition values, retold here.

The campaign covered roughly 310,000 compounds. About 11,000 (3.5%) were called active. Where a call stands in place of a potency, no number is given. Another 8% or so got no clear call; they are omitted. This is one part of a sample in which actives are shown more often than they occur. A number with no mark means an inactive call. Calls follow the shape of the dose curve; as a rule, active = well fitted inhibition curve with a large enough effect; inconclusive = small, poorly fitted or top-dose-only effect, or effect the other way; inactive = flat fitted curve, though single readings scatter.
Potency is read from the fitted curve at half-maximal effect.

The nature of the assay: VP16 counterscreen qHTS for inhibitors of ROR gamma transcriptional activity.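 Also: Gal4-VP16 expression switched on by copper sulfate through the metallothionein promoter; nearly all actives have a fitted effect of over 50% in size.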 As to conditions: Drosophila S2 Gal4-VP16 UAS-luciferase, luminescence, 20 h; series mostly up to 53.6 µM.
Take `CCOc1c(OC)cccc1C(=O)NCC1(c2ccccc2)CCCC1`: the Potency entry is “inactive”. Still for that read-out and setting: for `Cc1cc(-c2n[nH]c(=S)n2/N=C/c2ccco2)n[nH]1` the value was “inactive”; for `Cc1ccc(/C=N/NC(=O)Cn2nc(C)c(Br)c2C)o1`, “inactive”; for `Cc1nc2cc(C(F)(F)F)ccc2n1CCNc1nc(-c2cc(Cl)c(N)c(Cl)c2)cs1`, “inactive”.

In the case of `Cc1onc(-c2ccccc2)c1C(=O)N1CCN(S(=O)(=O)c2ccccc2C(F)(F)F)CC1`, the Potency entry is “inactive”. On to `CCOC(=O)[C@H]1[C@H]2COc3cc(OC)ccc3[C@@H]2N2C(=O)N(c3ccc(Br)cc3)C(=O)[C@@]12C`, for which the Potency result is “inactive”.

As to `Cn1sc(NC(=O)c2ccccc2)nc1=O`, the Potency entry was “inactive”. Regarding `COc1ccc(-c2nc(CS(=O)(=O)CC(=O)NCc3cccc(Br)c3)c(C)o2)cc1`, the Potency result is “inactive”. In the case of `Cc1cc(C)nc(N/N=C/c2ccc([N+](=O)[O-])o2)n1`, the Potency entry is “inactive”. Regarding `CCCC(=O)Nc1cccc(NC(=S)NC(=O)C(C)Oc2ccc(Cl)cc2Cl)c1` (stereo not given), the Potency is 2.82 µM (active). Consider `O=C(Nc1cccc(Cl)c1N1CCOCC1)c1cccnc1`, for which the Potency entry was “inactive”. `O=C(OCC(=O)N1CCN(C(=O)c2ccco2)CC1)c1cccc(O)c1`: the Potency result was “inactive”. The same measure, in the same setting: for `COc1ccccc1NC(=O)CSc1nc2sc3c(c2c(=O)n1-c1ccccc1)CCN(C)C3` the value was “inactive”. Turning to `CC1CCC(NS(=O)(=O)c2ccc3c(c2)CC(=O)N3)CC1` (stereo not given), the Potency entry was “inactive”. For `C[C@]12CC[C@@H]3c4ccc(O)cc4C[C@@H](CCCCCCCCCS(=O)CCCC(F)(F)C(F)(F)F)C3[C@@H]1CC[C@@H]2O` (stereo not given in full), the Potency entry is “inactive”.

For the compound `CC1=NN(Cc2ccccc2)C(=O)/C1=C/c1ccc(N(C)C)cc1`, the Potency result was “inactive”. Still for that read-out and setting: under `O=C(CCCC(=O)N1CCN(c2cccc(Cl)c2)CC1)c1ccccc1` stands “inactive”; under `Cn1c(=O)c2c(SCC(=O)NCC3CCCO3)nc(CC(C)(C)C)nc2n(C)c1=O` (stereo not given), “inactive”; under `COc1cc(/C=N/NC(=O)c2cccnc2)ccc1OC(=O)c1cccc(Br)c1`, “inactive”. In the case of `CCC(C)(C)NC(=O)C(c1ccc(O)cc1)N(Cc1ccco1)C(=O)CCC(=O)Nc1ccccn1` (stereo not given), the Potency entry was “inactive”.

As to `O=C(Nc1ccccc1)Nc1nc2ccccc2s1`, the Potency entry is “inactive”. Take `CC(C)NC(=S)NN=C1CCCCCCCCCCC1`: the Potency is 5.01 µM (active). Regarding `CCc1ccccc1NC(=O)c1ccc2snnc2c1`, the Potency result was “inactive”.

As to `O=C(NCCCO)c1cc2c([nH]c3ccccc32)c(-c2ccc(F)cc2)n1`, the Potency entry is “inactive”. In the case of `CC1CCCN(CCCNC(=O)CN2C(=O)COc3ccc(S(=O)(=O)N4CCOCC4)cc32)C1` (stereo not given), the Potency entry was “inactive”. With `CC1Sc2ccc(S(=O)(=O)CCC(=O)NCc3ccccc3Cl)cc2NC1=O` (stereo not given), the Potency entry was “inactive”. `COc1ccc(-c2csc(Nc3ccccn3)n2)cc1`: the activity, negative = inhibition is -8.73% [at 10 µM]. As for `CC(=O)c1ccc(N2CCN(C(=O)CCc3ccccc3)CC2)cc1`, the Potency result was “inactive”.

In the case of `CCOC(=O)c1cnc(Nc2nc3ccccc3o2)nc1CSC(=S)N1CCCCC1`, the Potency is 1 µM (active). `Cc1ccc(SCc2c(C(=O)N/N=C/c3cccnc3)nnn2-c2nonc2N)cc1`: the Potency result is “inactive”. The same measure, in the same setting: under `CN(C)C(=O)CCC(=O)N1CCCCC1C(=O)Nc1ccc(Oc2ccccc2F)cc1` (stereo not given) stands “inactive”; under `C=C(C(C)=O)C(O)c1ccc([N+](=O)[O-])cc1` (stereo not given), 10 µM (active). With `O=C(Nc1nnc(-c2ccco2)o1)c1ccc(S(=O)(=O)N2CCOCC2)cc1`, the Potency is 5.62 µM (active). Regarding `COc1cccc(C(C(=O)NC2CCCC2)N(C(=O)c2ccco2)c2cccc(C(C)=O)c2)c1OC` (stereo not given), the Potency entry is “inactive”. For the compound `Cc1ccc(S(=O)(=O)c2nc(-c3cccs3)oc2NCc2cccnc2)cc1`, the Potency result was “inactive”. With `CN1CCN(CCCNC(=O)c2ccc(/C=C3\Oc4ccccc4N(Cc4ccc(Cl)cc4)C3=O)cc2)CC1`, the Potency was 11.2 µM (active). Regarding `COc1ccc(-c2csc(Nc3ccc(O)cc3)n2)cc1`, the Potency is 12.6 µM (active).

For `CCOc1ccccc1N1CN(Cc2ccccc2)CNC1=S`, the Potency was 11.2 µM (active). In the case of `O=C(NCCc1ccc(Cl)cc1Cl)c1cc([N+](=O)[O-])c[nH]c1=O`, the Potency entry was “inactive”. Take `OC(c1nc2ccc(F)cc2[nH]1)C(O)c1nc2ccc(F)cc2[nH]1` (stereo not given): the Potency result is “inactive”.

`CCc1ccc(NC(=O)N2CCN(c3ccccc3)CC2)cc1`: the Potency result was “inactive”.

For the compound `CN(C)S(=O)(=O)c1cccc(NC(=O)COC(=O)c2cc(=O)[nH]c(=O)[nH]2)c1`, the Potency entry was “inactive”.

For the compound `CCC(=O)c1cn(CCOc2ccccc2OC)c2ccccc12`, the Potency entry was “inactive”. Still for that read-out and setting: under `Cc1c(Cl)cccc1NC(=S)N(Cc1ccccc1)Cc1cccnc1` stands “inactive”. The same measure, in the same setting: for `Cc1c(CCC(=O)N[C@@H](CC(C)C)C(=O)O)c(=O)oc2c(C)c3oc4c(c3cc12)CCCC4` the value was “inactive”. In the case of `CC(C)=CCN1CCN(Cc2cc3ccccc3[nH]2)CC1CCO` (stereo not given), the Potency entry is “inactive”. Still for that read-out and setting: under `COc1cccc(-c2cccc(NC(=O)C3CCN(C4CCC4)CC3)c2)c1` stands “inactive”; under `CCCN1CCn2c3c(c4cc(Br)ccc42)CCCC31` (stereo not given), “inactive”. With `CS(=O)(=O)Nc1cccc(C2=NN(C(=O)c3cccc(F)c3)C(c3cccs3)C2)c1` (stereo not given), the Potency result is “inactive”. In the case of `Oc1ccc(/C=N/NC2=NCCCCC2)c(O)c1`, the Potency result is “inactive”.

Regarding `O=C(O)CSCC(=O)Nc1cccc(C(F)(F)F)c1`, the Potency entry was “inactive”. Take `COc1ccc(-c2cc(C(=O)N3CCN(c4ccc(F)cc4)CC3)no2)cc1`: the Potency result is “inactive”. Take `Cc1cc(O)cc(O)c1C(=O)Cc1cnn(-c2ccccc2)c1`: the Potency is 0.355 µM (active). Consider `CCOC(=O)/C(C#N)=C/c1ccc(N2CCCCC2)cc1`, for which the Potency entry is “inactive”. As to `COC(=O)/C=C\C(=O)Nc1cccc([N+](=O)[O-])c1`, the Potency is 1.26 µM (active). As for `COc1ccccc1NC(=S)N1CCN(C(c2ccccc2)c2ccccc2)CC1`, the Potency was 20 µM (active). As for `C/C(=N\NC(=O)c1ccoc1C)c1ccccc1O`, the Potency is 0.708 µM (active). With `COc1cc(NS(=O)(=O)c2ccc(NC(C)=O)cc2)cc(OC)c1`, the Potency was 20 µM (active). Regarding `CCN(CC)S(=O)(=O)c1ccc(C(=O)N2CCN(C3=NS(=O)(=O)c4ccccc43)CC2)cc1`, the Potency result is “inactive”. On the same count and under the same terms, for `COc1nnc(-c2ccc(C)c(S(=O)(=O)N(C)C)c2)c2ccccc12` the value was “inactive”; for `Cc1cc(O)ccc1-c1cnc2ccccc2n1`, “inactive”; for `CCc1ccc(N(CC(=O)NCc2cccnc2)S(=O)(=O)c2ccccc2)cc1`, 14.1 µM (active). Consider `COc1cc(/C=N/O)cc(Br)c1OS(=O)(=O)c1ccc(C)cc1`, for which the Potency was 11.2 µM (active). As for `CN(C(=O)CN1C(=O)/C(=C/c2ccc(Cl)cc2)SC1=S)C1CCS(=O)(=O)C1` (stereo not given), the Potency entry was “inactive”. With `O=C1CN(C(=O)c2cc(F)cc(F)c2)c2ccccc2N1`, the Potency entry was “inactive”. Still for that read-out and setting: under `Cc1ccc(OCc2n[nH]c(=S)n2-c2ccc(C)cc2)cc1` stands “inactive”. As for `Cc1c(Cl)cccc1NC(=O)NCCCN1CCCC1=O`, the Potency entry is “inactive”.

As to `CCOc1ccccc1NC(=S)N1CCN(c2cccc(C)c2C)CC1`, the Potency was 4.47 µM (active).

Regarding `O=C(NC(=S)Nc1ccc(NC(=O)c2cccs2)cc1)c1ccc([N+](=O)[O-])cc1`, the Potency result was “inactive”. Regarding `COc1ccc(OC)c(NC(=O)c2ccc3c(c2)C(=O)N(c2ccc(OC(C)=O)cc2)C3=O)c1`, the Potency entry is “inactive”.
